Legend:
Experiment in all cases: PBM binding z-score (relative to random genomic background probes); higher = stronger binding; sequences stand for … in GC…GCGATTGACAGCGTAGAATGAAGG
[1] = tested on: FXR:RXRa (NR concentration 270 nM, RXRa partner concentration 90 nM)
In short: (§1)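 Each nuclear receptor dimer, without ligand, was incubated for 1 h on custom Agilent 4×180K protein-binding microarrays. Binding was detected with antibodies against each partner (one per run), and scanned fluorescence was regression-normalized. The binding z-scores are referenced to random human genomic background probes.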

[2] = tested on: LXRa:RXRa (NR concentration 270 nM, RXRa partner concentration 90 nM)
In short: as §1

[3] = tested on: LXRa homodimer (NR concentration 270 nM)
In short: as §1

[4] = tested on: LXRb:RXRa (NR concentration 270 nM, RXRa partner concentration 90 nM)
In short: as §1

[5] = tested on: LXRb homodimer (NR concentration 270 nM)
In short: as §1

[6] = tested on: PPARa:RXRa (NR concentration 270 nM, RXRa partner concentration 90 nM)
In short: as §1

[7] = tested on: PPARg:RXRa (NR concentration 180 nM, RXRa partner concentration 90 nM)
In short: as §1

[8] = tested on: PPARg:RXRa 270nM:90nM, anti-RXR (NR concentration 270 nM, RXRa partner concentration 90 nM)
In short: as §1

[9] = tested on: PPARg:RXRa 30nM:10nM, anti-RXR (NR concentration 30 nM, RXRa partner concentration 10 nM)
In short: as §1

[10] = tested on: PPARg:RXRa 90nM:30nM, anti-RXR (NR concentration 90 nM, RXRa partner concentration 30 nM)
In short: as §1

Sequence | PBM binding z-score [1] | PBM binding z-score [2] | PBM binding z-score [3] | PBM binding z-score [4] | PBM binding z-score [5] | PBM binding z-score [6] | PBM binding z-score [7] | PBM binding z-score [8] | PBM binding z-score [9] | PBM binding z-score [10]
ACTATTAGTTGACTAAGGGCAACCGATACGACGC | 0.232 | 0.474 | 0.168 | 0.518 | 0.478 | 0.573 | 1.06 | 0.728 | 0.0857 | 0.518
CGTCCAAGGTCATAGGAGGTGAGTGAAGACAGAT | 7.28 | 5.61 | 1.23 | 4.25 | 0.462 | 5.79 | 4.94 | 5.08 | 1.98 | 3.99
GCATATAGGTAATACAAGGTTAAAGTCCGATTGT | 0.589 | 5.43 | 4.13 | 2.63 | -0.0858 | 2.39 | 1.69 | 1.5 | 0.655 | 0.992
ATTATTAGTTGACTTAGGGCAACCGATACGACGC | 0.735 | 0.64 | 1.16 | 0.949 | 1.32 | 0.727 | 1.09 | 0.586 | 0.719 | 0.975
CGTCCAAGGTCATGGTCAGTGAAAGAGACTCGAA | 6.75 | 5.27 | 0.622 | 4.03 | 0.455 | 5.74 | 5.32 | 5.75 | 2 | 4.28
CCTAGCAGGCCATGGTCACTCAAGCATTTCGCTT | -0.268 | -0.369 | -0.374 | -0.307 | -0.863 | -0.349 | -0.143 | -0.198 | -0.855 | -0.418
ATATGTAGGTTAGATGGGGTCATTCAGACTAGGC | 4.98 | 5.67 | 3.54 | 4.97 | 1.56 | 5.11 | 5.98 | 5.22 | 2.6 | 4.55
ATCGAAAGGTCGAAGGTGAGTAGACCCACCCGAA | 4.66 | 3.33 | -0.000535 | 2.34 | 0.52 | 4.56 | 4.92 | 4.7 | 1.93 | 4.2
CCGCCTAGGTCAGGGCCAGTATAGGAGGAACGTT | 1.6 | 1.11 | -0.253 | 1.1 | -0.93 | 2.15 | 0.674 | 0.881 | -0.497 | -0.0982
TCATATAGGAAAAGGTGAAAGTCGAACGATATGA | 1.2 | 1.15 | -0.161 | 1.4 | -0.24 | 2.46 | 1.45 | 3.09 | 4.54 | 4.05
ACTATTAGTGGACTTAGGGCAACCGATACGACGC | 0.086 | -0.113 | -0.0613 | -0.278 | 0.0908 | -0.455 | 0.923 | 0.348 | 0.284 | 0.211
CCTTACGGGTCAAAGTTATAGCACGGGTGGTACG | 6.21 | 3.95 | 0.182 | 3.42 | 0.711 | 5.06 | 5.04 | 5.46 | 2.56 | 4.63
TCGAGTAGGTAACCAATGGGGCATTCAGCTTTCT | -0.177 | 0.0243 | -0.581 | 0.362 | -0.995 | 0.488 | -0.0874 | 0.632 | 1.08 | 0.602
TCTATAAGTTGATTAGGGCAACCGAAACAGCGGA | 0.561 | 0.285 | 0.0111 | 0.135 | -0.0997 | 1.13 | 0.429 | 2.02 | 3.59 | 2.83
ACTAGCAGGCCTAGGGTCACTCAAGATTAGTCCG | 1.77 | 1.89 | -0.469 | 1.82 | -0.871 | 2.81 | 1.99 | 3.41 | 1.39 | 2.89
AGAATGAGGTTATACGTAGATCAGGTAAGAAAGT | 2.3 | 2.13 | 0.183 | 1.72 | -0.0403 | 3.17 | 2.14 | 2.25 | 0.708 | 1.53
GCGACTGGGGCATCAGCAGGTTACAATAACTTAA | -0.294 | -0.143 | -0.328 | 0.834 | -0.691 | 1.24 | 1.02 | 0.768 | -0.192 | 0.171
CCTATTAGTAGACCATAAGGGCAACCGAAGCTCG | 0.44 | 0.377 | 0.422 | 0.468 | 0.364 | 0.752 | 0.777 | 1.21 | 0.45 | 0.915
GCGACTGGGGCATCAGCAGGTAACCATAACTTAA | -0.303 | -0.254 | -0.127 | 0.0489 | -0.791 | 0.658 | 0.905 | 0.685 | -0.0973 | 0.285
TCATATAGGTAAAGGTGAAAGTTGAACGATATGA | 1.54 | 1.75 | 0.158 | 1.89 | -0.399 | 4.3 | 5.92 | 5.66 | 5.22 | 5.99
ATAATGAGGTTATTAAGATCAGGGAATTGCGGTC | 1.9 | 2.12 | 0.684 | 1.48 | 1.07 | 2.81 | 1.91 | 2.14 | 0.859 | 1.5
ATCGCTAGGTAAAGTTCAGTGAAAGATCGATAGA | 0.349 | 1.22 | 0.609 | 0.692 | -0.361 | 1.81 | 1.85 | 3.26 | 1.49 | 2.75
CGCCAAAGTTCAACTAAGGTAACGTAAAGCACGC | 5.71 | 6.43 | 4.61 | 4.35 | 2.19 | 5.16 | 4.03 | 5.02 | 1.67 | 3.91

From the supplement of paper PMC6555819
